Results published in PubChem BioAssay (Tox21).
“And” between values parts separate entries of the source, which are not always exact repeats. Identical values can stand only once. Results filed as inconclusive are left out. The source holds several records for some structures; these can differ, active in one and inactive in another. The source made the active and inactive calls. Unless noted, calls come from the whole dose curve; as a rule, active = well fitted curve in the direction sought with a large enough effect in the repeat runs; inconclusive = weak or mixed curves; inactive = no such curve, though single readings can be large; an effect the other way counts as inactive or inconclusive.

Experiments:
[1] = A CellTox Green Cytotoxicity Assay to monitor cytotoxicity in HepG2 cells - 8 hour (AID 1224890); note: nearly all actives have a fitted effect of over 45% in size
Outline: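 Fluorescent DNA-binding dye, 600 HepG2 cells/well, 5 h preincubation then compound in DMSO; same plates read at 0–40 h, 37 C.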

[2] = qHTS assay to identify small molecule antagonists of the estrogen receptor alpha (ER-alpha) signaling pathway using the BG1 cell line in the presence of 0.1 nM 17-beta-estradiol - cell viability counter screen (AID 1259241); note: nearly all actives have a fitted effect of over 40% in size; note: potency is the fitted concentration of half-maximal effect
Outline: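 Following 5 days in phenol red-free medium with charcoal-stripped serum, VM7Luc4E2 cells received test compounds alongside 0.1 nM 17beta-estradiol (final) at 37C for 22 hr. Live cells were then quantified via protease-substrate fluorescence.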

[3] = qHTS assay to identify small molecule antagonists of the androgen receptor (AR) signaling pathway using the MDA cell line in the presence of 0.5 nM R1881 - cell viability counter screen (AID 1259242); note: nearly all actives have a fitted effect of over 45% in size
Outline: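 Human breast carcinoma MDA-kb2 cells, cultured without CO2, receive compounds alongside 0.5 nM (final) R1881 agonist. After 16 hr at 37C, viability is taken as live-cell protease signal.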

[4] = target: Androgen receptor (Homo sapiens) (UniProt P10275); assay: qHTS assay to identify small molecule antagonists of the androgen receptor (AR) signaling pathway using the MDA cell line in the presence of 0.5 nM R1881 (AID 1259243); note: nearly all actives have a fitted effect of over 50% in size
Outline: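 Cells: MDA-kb2 (MMTV-luc). Stimulus: 0.5 nM R1881. Time: 16 hr, 37C, no CO2. Detection: ONE-Glo luminescence after 30 min at RT.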

[5] = qHTS assay to identify small molecule phospholipidosis (PLD) inducers (AID 1259344; active = well fitted curve in the direction sought with a large enough effect; an effect the other way counts as inactive or inconclusive)
Outline: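 Image-based: LipidTOX Red pit count/intensity per well and per cell; HepG2, 24 h compound at 37 C, PFA fixation, Hoechst counterstain.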

[6] = qHTS assay to identify small molecule HDAC inhibitors - cell viability counter screen (AID 1259365); note: series mostly up to about 92 µM; nearly all actives have a fitted effect of over 50% in size
Outline: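 HCT-116 wild-type, overnight attachment; 2hr drug exposure, 37C; CellTiter-Glo luminescent ATP readout after 30min RT.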

[7] = qHTS assay to identify small molecule agonists of the sonic hedgehog signaling (Shh) pathway - cell viability counter screen (AID 1259366); note: nearly all actives have a fitted effect of over 50% in size; note: potency is the fitted concentration of half-maximal effect
Outline: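 Compounds in DMSO were pin-transferred onto 3T3 Gli1-Luc cells that had settled 4hr; plates then stood 24hr at 37C and 5% CO2. One hour before the end, CellTiter-Fluor was added and fluorescence recorded.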

[8] = qHTS assay to identify small molecule antagonists of the sonic hedgehog signaling (Shh) pathway - cell viability counter screen (AID 1259367); note: nearly all actives have a fitted effect of over 55% in size; note: potency is the fitted concentration of half-maximal effect
Outline: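 Tox21 library chemicals were tested on a Gli1-Luc NIH/3T3 clone (2,000 cells/well) stimulated by conditioned medium; viability was quantified as fluorescence from CellTiter-Fluor reagent added at 23 hr.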

[9] = qHTS assay to identify small molecule agonists of the sonic hedgehog signaling (Shh) pathway (AID 1259368; calls by dose curve;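 note: NIH/3T3-derived 3T3Gli1-Luc cells carrying a stable Gli1-driven firefly luciferase reporter; series mostly up to about 92 µM; nearly all actives have a fitted effect of over 15% in size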)
Outline: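 Stable NIH/3T3 Gli1-Luc reporter clone; 24 hr cpd exposure after a 4 hr settling period; luminescence endpoint.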

[10] = qHTS assay to identify small molecule antagonists of the sonic hedgehog signaling (Shh) pathway (AID 1259369; calls by dose curve; note: nearly all actives have a fitted effect of over 45% in size; note: potency is the fitted concentration of half-maximal effect)
Outline: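 Gli1 transcriptional reporter (firefly Luc) in NIH/3T3 background, conditioned-medium activated. 24hr exposure, luminescence endpoint.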

[11] = qHTS assay to identify small molecule agonists of the androgen receptor (AR) signaling pathway in the presence of an antagonist - cell viability counter screen (AID 1259379); note: nearly all actives have a fitted effect of over 25% in size; note: potency is the fitted concentration of half-maximal effect
Outline: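 Counter screen for cell viability run in parallel with the AR agonist-mode luciferase assay. MDA-kb2 cells were co-treated with nilutamide (3.0uM final) and compounds, then incubated 16 hr at 37C, and CellTiter-Fluor fluorescence was measured.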

[12] = qHTS assay to identify small molecule agonists of the estrogen receptor beta (ER-beta) signaling pathway - cell viability counter screen (AID 1259380); note: nearly all actives have a fitted effect of over 30% in size; note: potency is the fitted concentration of half-maximal effect
Outline: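 In this qHTS counter screen, HEK293T cells carrying an ER-beta/UAS beta-lactamase reporter, grown in 2% charcoal-stripped FBS, received compound for 16 hr; ATP-based CellTiter-Glo luminescence was then read after 30 min at room temperature.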

[13] = target: Androgen receptor (Homo sapiens) (UniProt P10275); assay: qHTS assay to identify small molecule agonists of the androgen receptor (AR) signaling pathway in the presence of an antagonist (AID 1259381; calls by dose curve; note: nearly all actives have a fitted effect of over 15% in size; note: potency is the fitted concentration of half-maximal effect)
Outline: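 AR antagonist background: nilutamide 3.0uM final. Cell line: MDA-kb2, MMTV-driven luciferase, responsive to both AR and GR. Exposure 16hr, 37C, no CO2; ONE-Glo luminescence.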

[14] = qHTS assay to identify small molecule antagonists of the estrogen receptor beta (ER-beta) signaling pathway - cell viability counter screen (AID 1259382); note: series mostly up to about 92 µM; nearly all actives have a fitted effect of over 55% in size
Outline: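 HEK293T ER-beta-UAS-bla, 2% charcoal-stripped FBS; compounds + 1nM E2 16 hr 37C; CellTiter-Glo luminescence, 30 min RT.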

[15] = qHTS assay to identify small molecule agonists or antagonists of the thyroid stimulating hormone receptor (TSHR) signaling pathway - wild type cell line counter screen (AID 1259384; calls by dose curve)
Outline: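 Wild-type Hek293 cells, 800/well, 18 h at 37C, then compound with Ro20-1724 for 30 min RT. cAMP by HTRF (cAMP-d2/anti-cAMP cryptate), 1 h RT, fluorescence read. 15 concentrations, triplicates.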

[16] = target: Estrogen receptor (Homo sapiens) (UniProt P03372); assay: qHTS assay to identify small molecule antagonists of the estrogen receptor alpha (ER-alpha) signaling pathway using the BG1 cell line in the presence of 0.1 nM 17-beta-estradiol (AID 1259244); note: nearly all actives have a fitted effect of over 50% in size; note: potency is the fitted concentration of half-maximal effect
Outline: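 Seeding of stripped-serum-adapted VM7Luc4E2 cells, 24 h attachment, compound transfer, then 0.1 nM final 17beta-estradiol; after 22 h incubation, ONE-Glo reagent and luminescence reading.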

[17] = qHTS assay to identify small molecule HDAC inhibitors (AID 1259364); note: potency is the fitted concentration of half-maximal effect;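 note: wild-type HCT-116 cells with endogenous class I/II HDAC activity; nearly all actives have a fitted effect of over 45% in size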
Outline: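 After a 2 hr compound incubation (37C, 5% CO2), HCT-116 cells seeded at 1,500/well the day before received HDAC-Glo reagent; signal read as luminescence after 30 min at room temperature.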

[18] = target: Estrogen receptor beta (Homo sapiens) (UniProt Q92731); assay: qHTS assay to identify small molecule agonists of the estrogen receptor beta (ER-beta) signaling pathway (AID 1259377; active = well fitted activation curve with a large enough effect in the signal ratio in the repeat runs, not every such curve was filed as active; the % refers to the signal ratio)
Outline: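 qHTS in ER-beta-UAS-bla HEK293T cells: 6 hr settling, then 16 hr compound at 37C, then LiveBLAzer substrate 2 h at RT before fluorescence reading.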

[19] = target: Estrogen receptor beta (Homo sapiens) (UniProt Q92731); assay: qHTS assay to identify small molecule antagonists of the estrogen receptor beta (ER-beta) signaling pathway (AID 1259378; active = well fitted inhibition curve with a large enough effect in the signal ratio in the repeat runs, not every such curve was filed as active; the % refers to the signal ratio; note: potency is the fitted concentration of half-maximal effect)
Outline: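 ER-beta-UAS-bla HEK293T cells in 2% charcoal-stripped FBS medium treated with compound plus 1nM final 17-beta-estradiol for 16 hr at 37C. Beta-lactamase reporter read by FRET substrate fluorescence after 2 hours at room temperature.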

[20] = target: Estrogen receptor (Homo sapiens) (UniProt P03372); assay: qHTS assay to identify small molecule agonists of the estrogen receptor alpha (ER-alpha) signaling pathway in the presence of an antagonist (AID 1259383; calls by dose curve; note: top concentration of the series differs between compounds; nearly all actives have a fitted effect of over 15% in size)
Outline: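 ER-alpha agonism measured under antagonist challenge: 10.0nM ICI-182,780 (final) plus compound, 15 concentrations, 22hr, VM7Luc4E2 ERE-luciferase cells. Read by luminescence.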

Measured: Potency

Estrogen receptor beta (Homo sapiens), sequence (Q92731 whole entry, looked up): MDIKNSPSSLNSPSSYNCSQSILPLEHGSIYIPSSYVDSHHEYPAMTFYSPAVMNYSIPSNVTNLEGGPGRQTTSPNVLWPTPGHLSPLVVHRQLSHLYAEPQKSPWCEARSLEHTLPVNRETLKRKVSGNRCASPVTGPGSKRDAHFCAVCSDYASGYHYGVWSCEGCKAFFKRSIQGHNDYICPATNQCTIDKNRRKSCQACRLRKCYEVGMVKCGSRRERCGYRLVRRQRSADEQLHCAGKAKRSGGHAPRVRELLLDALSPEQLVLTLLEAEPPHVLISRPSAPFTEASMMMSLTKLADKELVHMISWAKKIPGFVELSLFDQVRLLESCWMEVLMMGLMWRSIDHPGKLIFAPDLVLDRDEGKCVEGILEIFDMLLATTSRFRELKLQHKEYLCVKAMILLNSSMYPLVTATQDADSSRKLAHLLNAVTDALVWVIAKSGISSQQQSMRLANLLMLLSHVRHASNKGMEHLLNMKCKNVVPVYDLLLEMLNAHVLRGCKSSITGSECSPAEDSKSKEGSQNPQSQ
Estrogen receptor (Homo sapiens), sequence (P03372 whole entry, looked up): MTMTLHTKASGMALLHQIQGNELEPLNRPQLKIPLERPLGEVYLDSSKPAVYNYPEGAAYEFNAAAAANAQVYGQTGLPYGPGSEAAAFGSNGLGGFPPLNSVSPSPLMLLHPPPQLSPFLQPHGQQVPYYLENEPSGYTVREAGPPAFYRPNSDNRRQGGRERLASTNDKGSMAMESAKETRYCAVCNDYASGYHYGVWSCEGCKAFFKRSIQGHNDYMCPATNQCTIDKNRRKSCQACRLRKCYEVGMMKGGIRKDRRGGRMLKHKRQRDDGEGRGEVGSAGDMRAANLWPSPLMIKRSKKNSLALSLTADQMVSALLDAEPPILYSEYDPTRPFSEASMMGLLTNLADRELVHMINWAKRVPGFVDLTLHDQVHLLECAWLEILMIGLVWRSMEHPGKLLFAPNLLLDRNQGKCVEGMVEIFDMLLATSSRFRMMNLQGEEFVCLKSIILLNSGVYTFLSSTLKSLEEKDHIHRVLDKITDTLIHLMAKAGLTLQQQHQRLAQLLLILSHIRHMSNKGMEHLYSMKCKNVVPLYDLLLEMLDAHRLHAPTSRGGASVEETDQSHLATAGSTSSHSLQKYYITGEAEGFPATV
Androgen receptor (Homo sapiens), sequence (P10275 whole entry, looked up): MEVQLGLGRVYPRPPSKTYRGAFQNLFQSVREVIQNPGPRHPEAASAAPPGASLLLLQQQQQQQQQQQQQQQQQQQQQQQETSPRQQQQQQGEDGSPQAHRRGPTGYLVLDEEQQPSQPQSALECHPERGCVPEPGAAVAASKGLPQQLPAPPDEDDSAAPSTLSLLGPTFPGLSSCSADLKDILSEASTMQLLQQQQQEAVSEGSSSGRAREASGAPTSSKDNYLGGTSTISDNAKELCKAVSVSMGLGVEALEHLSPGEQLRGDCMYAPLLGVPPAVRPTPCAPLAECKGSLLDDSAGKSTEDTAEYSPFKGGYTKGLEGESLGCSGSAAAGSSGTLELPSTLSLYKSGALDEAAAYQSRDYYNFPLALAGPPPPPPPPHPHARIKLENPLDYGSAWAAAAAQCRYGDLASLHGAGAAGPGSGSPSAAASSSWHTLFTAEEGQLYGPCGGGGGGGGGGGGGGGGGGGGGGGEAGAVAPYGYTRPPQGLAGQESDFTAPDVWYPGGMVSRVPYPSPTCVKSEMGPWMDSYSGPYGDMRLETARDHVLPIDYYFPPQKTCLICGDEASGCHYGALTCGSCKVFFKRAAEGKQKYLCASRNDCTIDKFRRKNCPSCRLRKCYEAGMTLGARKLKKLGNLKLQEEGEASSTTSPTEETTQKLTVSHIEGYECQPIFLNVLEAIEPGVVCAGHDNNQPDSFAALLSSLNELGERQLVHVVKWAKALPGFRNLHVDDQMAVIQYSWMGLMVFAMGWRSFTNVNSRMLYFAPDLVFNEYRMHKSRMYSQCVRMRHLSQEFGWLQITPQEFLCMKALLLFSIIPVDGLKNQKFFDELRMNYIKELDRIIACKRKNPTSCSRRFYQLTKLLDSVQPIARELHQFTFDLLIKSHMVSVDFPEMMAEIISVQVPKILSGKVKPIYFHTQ

O=C(O)c1cc(-c2ccccc2)nc2ccccc12
55.1 µM (active) and inactive: [13]
not listed: [16] | [17] | [18] | [19] | [20]
inactive: all other assays above

CCCCCCCCCCCCOCC1CO1 (stereo not drawn)
not listed: [4] | [5] | [13]
inactive: all other assays above

Cc1cc(=O)[nH]c(C(C)C)n1
not listed: [5] | [7] | [18]
inactive: all other assays above

CCCCCC/C=C/CCCCCCCC(=O)O
not listed: [4] | [5] | [13]
inactive: all other assays above

CC(C)(C)C1CCC(O)CC1 (stereo not drawn)
not listed: [4] | [5] | [13]
inactive: all other assays above

CC1=CC[C@H]2C[C@@H]1C2(C)C
not listed: [4] | [5] | [13]
inactive: all other assays above

CCCCCCCCCC(=O)O
not listed: [16] | [18] | [19] | [20]
inactive: all other assays above

Nc1cc(-c2ccncc2)c[nH]c1=O
not listed: [7]
inactive: all other assays above

CCC(=O)O
not listed: [4] | [7] | [13] | [15] | [18] | [19]
inactive: all other assays above

CC1=C(/C=C/C(C)=C/C=C/C(C)=C/CO)C(C)(C)CCC1
active: [10] 15.5 µM
inactive and 64.4 µM (active): [19]
not listed: [4] | [13]
inactive: all other assays above

NCCc1ccc(O)c(O)c1
24.4 µM (active) and inactive: [7]
active: [2] 34.5 µM | [16] 2.44 µM | [10] 0.866 µM
54.6 µM (active) and inactive: [11]
30.7 µM (active) and inactive: [8]
not listed: [4] | [13] | [15]
inactive: all other assays above

OCCOCCOCCOCCO
not listed: [4] | [5] | [13]
inactive: all other assays above

CN(CCOc1ccc(CC2SC(=O)NC2=O)cc1)c1ccccn1 (stereo not drawn)
30.5 µM (active) and inactive: [17]
not listed: [4] | [7] | [12] | [13]
inactive: all other assays above

CCCCCCCCC
not listed: [4] | [5] | [13]
inactive: all other assays above

OC1CCCC1
not listed: [4] | [5] | [13]
inactive: all other assays above

CCCCC/C=C\C/C=C\CCCCCCCC(=O)OC
inactive and 24.3 µM (active): [10]
inactive and 48.6 µM (active): [12]
not listed: [4] | [5] | [13]
inactive: all other assays above
